# Compounds without any hit were thinned out: in the full panel of roughly 83,000, 20% have a hit.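 Note: values are percent growth. 100 is the growth of untreated cells, values between 100 and 0 indicate rising inhibition; between -100 and 0 indicates cell death.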 Unmarked numbers belong to inactive results. Calls of active or inactive are those of the source. Rule for the calls: active = growth percent below 10; inactive = the rest.
# System: SF-268 CNS
# Experiment: NCI-60 one-dose screen, 48 h (100 = growth as untreated, 0 = no growth, -100 = all killed)
# Conditions: 10 µM unless noted
row,Structure (SMILES),growth
1,C=CC(=O)Nc1cccc(-c2nc(SC)nc(NCc3ccccc3)c2C#N)c1,49%
2,COC(=O)c1ccc2oc(NC(=O)c3ccc(Nc4ccc([N+](=O)[O-])cc4C)c([N+](=O)[O-])c3)nc2c1,97.9%
3,COc1cc(/C=C/c2cc(/C=C/c3ccc(O)c(OC)c3)n(-c3c(Cl)cccc3Cl)c(=O)n2)ccc1O,19.9%
4,CSc1nc(Nc2cccc(NC(=O)CCl)c2)c(C#N)c(-c2cccc([N+](=O)[O-])c2)n1,34%
5,CC(C)(C)N1CCC1CN (stereo not drawn),100%
6,Cc1ccc(NC(=O)/C=C/c2ccccc2)c(C(N)=O)c1,43.3%
7,COc1ccc(-n2nc(C)c3c(Nc4ccc(NC(=O)Nc5cccc(C(F)(F)F)c5)cc4)ncnc32)cc1,22.8%
8,O=C1OCC2=C1C(c1ccncc1)c1cc3c(cc1N2CCO)OCO3 (stereo not drawn),97.7%
9,C#Cc1cccc(NC(=O)c2ccccc2NC(=O)C=C)c1,95.6% [8.25 µM]
10,CCOc1cc2ncc(C#N)c(Nc3ccc(F)c(Cl)c3)c2cc1NC(=O)CC1CCSS1 (stereo not drawn),-55.2% (active)
11,CN(Cc1cc(Cl)cc(Cl)c1O)Cc1cc(Cl)cc(Cl)c1O,62.6%
12,CC(=O)O[C@H]1[C@@H]2OC(=O)C(CSc3ccccc3)[C@@H]2C[C@H]2O[C@]2(C)CC/C=C(\C)CCC[C@@H]1C (stereo partly drawn),44.7%
13,COc1ccc(/C=N/C2=C(C#N)C(c3ccc(N(C)C)cc3)c3ccc4ccccc4c3O2)cc1 (stereo not drawn),63.1%
14,C[n+]1ccccc1/C=C/c1ccc2cccc(O)c2n1,97.1%
15,Cc1nn(-c2ccc(F)cc2)c2ncnc(Oc3ccc(NC(=O)Nc4ccc(Cl)c(C(F)(F)F)c4)cc3)c12,93.4%
16,COc1ccc(C(=O)c2sc3nc(C)cc(C)c3c2N)cc1OC,60.1%
17,C=CC(=O)Nc1cccc(-c2nc(SC)nc(Nc3ccccc3OC)c2C#N)c1,53.5%
18,Nc1nc2ncc(CCNc3ccc(C(=O)O)cc3)nc2c(=O)[nH]1,120%
19,CCCSc1ccc2nc(NC(=O)OC)[nH]c2c1,44.8%

row,Structure (SMILES),growth
1,CCCc1cc(=O)n2c(C(=O)Nc3ccc(F)cc3)c(C(=O)Nc3ccc(F)cc3)sc2n1,18.1% [30 µM]
2,O=C(/C=C/c1ccccc1)c1ccc(O)c(CN2CCN(c3cc4c(cc3F)c(=O)c(C(=O)O)cn4C3CC3)CC2)c1,28.1%
3,CCOC(=O)c1sc2nc(-c3cccc(OC)c3)nc(N3CCOCC3)c2c1C,88.4%
4,CCCCCCCCCCCCC[N+](C)(C)Cc1ccccc1,-84.5% (active)
5,CCCOc1ccc2nc(NC(=O)OC)[nH]c2c1,26.2%
6,Nc1n[nH]c2ccc([C@@H]3Nc4ccc5cn[nH]c5c4[C@H]4C5CCC(C5)[C@@H]34)cc12 (stereo partly drawn),42%
7,O=c1nc2oc3ccc4ccccc4c3cc-2s1,40.8%
8,COC(=O)c1cccc(NC(=O)c2ccc(-c3cccc(N)c3)o2)c1,100%
9,CCOC(=O)c1c(C)oc2ncnc(N3CCN(C(=S)Nc4ccccc4)CC3)c12,94.1%
10,CCCCN(CCCC)CCCn1c(-c2ccccc2)ccc1-c1ccccc1,73.7%
11,CN1CCN(CCCOc2cccc3nc(Nc4ccc(Cl)c(F)c4)ccc23)CC1,44.3%
12,COc1cccc(/C=N/NC(=O)c2ccccc2Nc2ccnc(C(F)(F)F)c2)c1O,18.9%
13,COc1cc2nc(N3CCCC3)nc(NCc3ccccc3)c2cc1OC,87.6%
14,COc1cc2c(cc1-c1c(C)noc1C)ncc1nc(-c3ccccn3)n([C@H](C)COC(F)F)c12,70.9%
15,COc1cccc(-c2nc3sccn3c2-c2ccnc(NCCCNS(=O)(=O)c3c(Cl)cccc3Cl)c2)c1,68.4%
16,N#Cc1c(-c2ccc(Cl)cc2)nc(NN=Cc2ccco2)nc1N1CCOCC1,74.5%
17,O=C(Nc1cccc2[nH]c(C(F)(F)F)nc12)c1ccc(-n2cnnn2)cc1,96%
18,CC1CCNC(C)C1 (stereo not drawn),104%
19,CCN(CC)c1ccc(-c2cc(-c3cc(OC)c(OC)c(OC)c3)nc(N3CCOCC3)c2C#N)cc1,39.6%

# — PubChem BioAssay (NCI)
